G9a inh = blocks human histone lysine methyltransferase G9a; Q96KQ7; Potency, µM (top dose mostly 102 µM), for inactives: at the top dose activity, negative = inhibition, usual class: inhibitors; AID 504332; 350,000 compounds, 8.8% hits; G9a H3K9 monomethylation, AlphaScreen, 2 h; also: potency is read from the fitted curve at half-maximal effect; nearly all actives have a fitted effect of over 75% in size
Target sequence (Q96KQ7 913-1193 limits assumed): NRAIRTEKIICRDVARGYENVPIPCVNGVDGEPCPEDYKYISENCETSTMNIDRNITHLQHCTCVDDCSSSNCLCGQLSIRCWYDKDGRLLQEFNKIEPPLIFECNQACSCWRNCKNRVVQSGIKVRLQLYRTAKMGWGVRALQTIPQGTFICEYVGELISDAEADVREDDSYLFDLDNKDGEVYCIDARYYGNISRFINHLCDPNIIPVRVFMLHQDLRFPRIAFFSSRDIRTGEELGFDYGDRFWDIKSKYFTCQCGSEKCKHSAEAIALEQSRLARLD
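Using a bead-based AlphaScreen, monomethylated H3K9 product from 2 h room-temperature reactions (G9a 20 nM, peptide 500 nM, SAM 20 uM) was detected with 0.5 ug/mL rabbit anti-H3K9me1 antibody.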
MmCpn inh = inhibitors of Methanococcus maripaludis chaperonin TRiC (MmCpn); Potency, µM (doses to about 76.9 µM), for the others: at the highest dose activity, negative = inhibition, usual class: inhibitors; purified Mm-Cpn ATPase, ADP Transcreener TR-FRET; 330,000 compounds, 0.031% hits; also: potency is read from the fitted curve at half-maximal effect; nearly all actives have a fitted effect of over 80% in size
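ATPase read-out: TR-FRET ADP immunoassay (anti-ADP Eu cryptate vs ADP-d2), ex 320 nm, em 590/665 nm; signal drops as ADP forms. Enzyme 25 nM, ATP 10 uM, 30 min at 37°C after 10 min compound preincubation.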
CCT chaperon mod = modulators of cytosolic chaperonin (CCT/TRiC) activity. purified chaperonin ATPase assay, HTRF ADP detection, 30 min. activity change, % (concentration not given with the values), hits read low. 360,000 compounds, 0.3% hits. AID 651819; in the data active = activity change below about -30%
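First, chaperonin was dispensed at 40 nM or 20 nM final depending on batch activity. Next, compounds were pinned at 76 uM and ATP added at 10 uM. After 30 min at 37 °C, ADP detection reagents ran 30 min at ambient temperature.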
PLK1 PBD block = inhibitors of human PLK1 polo-box domain binding. AID 720504. Potency, µM, without a hit: max response, negative = inhibition, usual class: inhibitors. Plk1 PBD binding of FITC phosphopeptide, fluorescence polarization. 360,000 compounds, 2.8% hits; also: potency is read from the fitted curve at half-maximal effect; series mostly up to about 57 µM; nearly all actives have a fitted effect of over 65% in size
Sfp inh = blocks B. subtilis Sfp PPTase activity; Q9F4F7; Biochemical Sfp PPTase activity, qHTS; Potency, µM, without a hit: largest response in the series, negative = inhibition, actives largely listed as inhibitors; 310,000 compounds, 3.5% hits; AID 1490;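 also: the enzyme is Sfp with the accession as filed and its product quenches rhodamine fluorescence; potency is read from the fitted curve at half-maximal effect; 0% = enzyme reaction without inhibitor and -100% = no enzyme wells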
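Sfp 15 nM + cpd, 15 min RT; start w/ rhodamine-CoA 5 uM, BHQ-2-YbbR 12.5 uM (final); 50 mM Hepes pH 7.6, 10 mM MgCl2, 0.01% NP-40, 0.01% BSA; read 525/598 nm at 0 and 30 min.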
VDR inh = vitamin D3 receptor (human) inhibition; VDR-SRC2-3 peptide fluorescence polarization, 2 h; Potency, µM, without a hit: max response, negative = inhibition, most hits filed as inhibitors; AID 504847; 400,000 compounds, 0.93% hits; P11473; also: potency is read from the fitted curve at half-maximal effect
Target sequence (P11473 whole entry, looked up): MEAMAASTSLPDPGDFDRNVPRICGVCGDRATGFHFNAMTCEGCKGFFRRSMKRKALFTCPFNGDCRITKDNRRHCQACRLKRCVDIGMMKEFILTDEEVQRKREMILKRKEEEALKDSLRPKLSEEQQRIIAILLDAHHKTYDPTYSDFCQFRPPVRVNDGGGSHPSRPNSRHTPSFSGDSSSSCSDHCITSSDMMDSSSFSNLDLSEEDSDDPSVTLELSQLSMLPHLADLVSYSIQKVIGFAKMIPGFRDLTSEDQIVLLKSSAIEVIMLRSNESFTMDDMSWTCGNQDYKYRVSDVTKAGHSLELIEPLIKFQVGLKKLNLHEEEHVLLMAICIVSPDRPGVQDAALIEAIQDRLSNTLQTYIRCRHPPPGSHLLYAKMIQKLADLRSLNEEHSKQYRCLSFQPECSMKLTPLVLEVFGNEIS
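After 23 nl compound addition and a short centrifugation, plates sat for 2 hours at ambient temperature; polarization of fluorescence then indicated loss of VDR binding to peptide SRC2-3.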
* hit, by the source's call; u = inconclusive; x = no result given; ! = not active in a repeat; [ ] = remark or other dose. Only some compounds are listed: those with a hit (about 10% of all), similar ones and a draw of the others. Unless noted, calls follow the shape of the dose curve; as a rule, active = well fitted curve in the direction sought with a large enough effect; inconclusive = small, poorly fitted or top-dose-only effect, or another doubt; inactive = no such curve, though single readings can be large; an effect the other way counts as inactive or inconclusive. Unless noted, % is scaled to controls: 0 for no effect and ±100 for the full control effect.

SMILES | G9a inh | MmCpn inh | CCT chaperon mod | PLK1 PBD block | Sfp inh | VDR inh
COc1ccc(CNC(=O)CSc2nnc(C)c3c(C)n(-c4ccccc4)nc23)c(OC)c1 | -28.5%[59 µM] | x | x | x | x | -1.9%
CCOc1cc(/C=N/NC(=O)Cn2nc([N+](=O)[O-])cc2C)ccc1OCc1ccc(F)cc1 | -2.4%[0.0925 µM] | 1.4% | -0.5 | -20.7% | 44.7µM* | 16.4%
COc1cc(/C=C2/C(=N)N3C(=NC2=O)SN=C3S(C)(=O)=O)ccc1OS(=O)(=O)c1ccccc1 | 25.1µM* | -1.2% | x | x | -18.4% | x
CCN1CCN(CC(=O)Nc2cc(S(=O)(=O)N3CCCCC3)ccc2Cl)CC1 | x | -7.5% | 0.4 | -5.1% | x | 9.6%
COc1cc(/C=C/C(=O)c2ccc(NS(=O)(=O)c3ccc(C)cc3)cc2)cc(OC)c1O | 39.8µM* | -20.0% | 2.5 | 10.5% | -8.1% | -5.0%
COc1ccc(-c2cc(C(C)=O)c(C)n2CCC(=O)NCc2ccc(F)cc2)cc1 | u | x | x | x | x | 6.5%
COc1ccc(-c2cn3nc(N4CCCC(C(=O)NCc5ccc(Cl)cc5)C4)sc3n2)cc1 (configuration not stated) | -35.6%[59 µM] | x | x | x | x | 18.0%
O=C(NC1CCCCC1)C(c1ccncc1)N(C(=O)Cn1nnc(-c2cccs2)n1)C1CCCC1 (configuration not stated) | 22.4µM* | -0.8% | 0.6 | -10.1% | 1.1% | -6.6%
CC(C)(C)c1csc(NC(=O)Cn2c(=O)oc3ccccc32)n1 | 11.2µM* | 1.8% | 0.5 | 26.7µM* | -12.7% | 8.0%
Cc1ccc2ncc(C(=O)NC(C)c3ccccc3)c(=O)n2c1 (configuration not stated) | 6.2%[59 µM] | x | x | x | x | -8.7%
S=P(c1ccc(N2CCOCC2)cc1N1CCOCC1)(N1CCOCC1)N1CCOCC1 | 10µM* | 0.0% | 1.4 | 21.2µM* | 35.5µM* | 79.4µM*
COc1ccc(OCC2c3cc(OC)c(OC)cc3CCN2C(=O)C(C)C)cc1 (configuration not stated) | u | 0.7% | 0.1 | 26.7µM* | 0.7% | -16.5%
CC(C)=NO[C@@H](C)CN1CCCCc2nc(C)c(C)cc21 | x | x | x | x | 21.2% | x
COc1ccc(-c2nc(NC(=O)c3[nH]c(C)c(C(C)=O)c3C)sc2C)cc1 | 50.1µM* | 0.8% | 2.7 | 0.6% | -8.9% | 2.4%
CC(C(=O)O)N1C(=O)/C(=C/c2cccn2C)SC1=S (configuration not stated) | u | -1.8% | -1.2 | 40.9% | 56.2µM* | -7.3%
COCCNC(=O)c1cc(S(=O)(=O)N2CCOCC2)ccc1SCc1cccc(OC)c1OC | 28.2µM* | 0.4% | 2.5 | -2.9% | u | 1.4%
O=C(CSc1nc2ccccc2s1)N/N=C/c1ccc(C(=O)O)cc1 | -29.5% | -2.8% | -0.9 | -18.1% | 10.9% | -7.3%
Cn1cccc1CC(=O)N/N=C/C=C/c1ccco1 | 12.6µM* | -2.3% | 0.3 | -1.5% | 14.1µM* | u
Oc1ccc(CN2CCC(Cc3ccccc3)CC2)c2cccnc12 | 35.5µM* | 0.5% | -0.1 | 0.0% | 18.6% | 5.3%
O=C(Cn1c(=O)c2cccn2c2ccc(F)cc21)NCc1cccc(Cl)c1 | u | x | x | x | x | 7.8%
O=C(N/N=C/C=C/c1ccccc1)c1cccs1 | 6.1% | 3.1% | -1.0 | -12.4% | -5.7% | -20.0%
Cc1cccc(C(=O)NC(=S)NNC(=O)c2ccccc2Cl)c1 | 7.94µM* | -3.3% | -0.1 | -15.4% | -18.7% | -9.6%
COc1ccc(CNCCSc2nnnn2-c2ccccc2)c(OC)c1 | -1.7%[59 µM] | x | x | x | x | 4.2%
COc1cccc([C@@H]2Oc3ccc(Br)cc3C(=O)[C@H]2OC(=O)N[C@H]2CCCc3ccccc32)c1 | x | x | x | x | 7.5% | 5.3%
OC1CCN(Cc2cccc(Oc3ccccc3)c2)CC1 | -1.4%[59 µM] | 2.1% | -0.5 | -17.6% | 9.4% | -17.7%
SMILES | G9a inh | MmCpn inh | CCT chaperon mod | PLK1 PBD block | Sfp inh | VDR inh
CC(C)c1ccc(NC(=O)CSC2=Nc3ccccc3C3=NC(CC(=O)NCc4ccc(F)cc4)C(=O)N23)cc1 (configuration not stated) | -0.3%[59 µM] | x | x | x | x | 6.3%
CC(C)(C)c1cc(=O)n2[nH]c(N)nc2n1 | x | 1.5% | -0.3 | -9.8% | u | 9.7%
CSc1nnc(-c2ccccc2)n1C | 28.4%[59 µM] | 0.7% | -2.2 | -10.3% | 11.7% | -10.8%
c1ccc(-c2noc(CN3CCN(c4cnccn4)CC3)n2)cc1 | -28.1% | 3.9% | -2.8 | 13.4µM* | 0.7% | -9.6%
O=C1OCC(CO)(CO)N=C1NNc1ccccc1[N+](=O)[O-] | u | -0.3% | -1.6 | 5.1% | u | -7.6%
O=C(NN1C(=O)CSC1=S)c1cccnc1 | 50.1µM* | -1.6% | -2.8 | -7.8% | 56.2µM* | -15.6%
COc1ccccc1-c1nc2ccccc2c(=O)n1O | 35.5µM* | -0.5% | 1.6 | 2.5% | -18.6% | -15.0%
Fc1ccc(-[n+]2nc(Nc3ccccc3)sc2-c2c(Cl)cccc2Cl)cc1 | x | 1.3% | -0.3 | -5.0% | u | -12.4%
COc1ccc(C(=O)Nc2ccc(Cl)c(S(=O)(=O)Nc3ccccc3OC)c2)cc1 | -6.5%[59 µM] | -2.5% | -1.6 | 2.5% | 15.0% | -11.6%
CCOC(=O)c1c(C)[nH]c(C)c1S(=O)(=O)N(C)CC(=O)Nc1cc(Cl)ccc1C | -8.2%[59 µM] | x | x | x | x | 12.2%
COc1ccc2cccc(N3CCN(CCNC(=O)c4ccc(F)cc4)CC3)c2c1 | x | x | x | x | -11.7% | u
Cc1ccc(N2CCN(C(=O)c3cn(C)c4ccc(S(=O)(=O)N(C)C5CCCCC5)cc4c3=O)CC2C)cc1 (configuration not stated) | 8.4%[59 µM] | x | x | x | x | -2.9%
COc1ccc(-n2c(Cc3cccn3C)nnc2SCC(=O)Nc2ccc(C(C)=O)cc2)cc1 | 50.1µM* | -3.7% | -0.2 | -2.2% | -12.9% | 15.6%
CCOC(=O)c1c(C)[nH]c(C)c1C(=O)COC(=O)CNC(=O)c1ccc(OCC)cc1 | -20.6%[12.7 µM] | -1.6% | -2.3 | 29.9µM* | 19.1% | -8.5%
Fc1ccc(/C=C2\CCCC3=C2Nc2ncnn2C3c2ccc(F)cc2)cc1 (configuration not stated) | u | -5.9% | 0.5 | 23.8µM* | u | u
CC(=O)N1N=C(c2c(-c3ccccc3)c3cc(Br)ccc3[nH]c2=O)CC1c1ccco1 (configuration not stated) | 50.1µM* | 1.4% | 0.7 | -18.3% | 39.8µM* | 79.4µM*
NNC(=S)Nc1c(F)cc(F)cc1Br | x | 2.8% | -1.8 | -12.0% | 79.4µM* | 1.3%
Cc1cc(NC(=O)c2ccccc2)ncc1NC(=O)c1ccco1 | 25.1µM* | 1.4% | -0.9 | -11.8% | -15.0% | 3.3%
CCN(c1ccccc1)S(=O)(=O)c1ccc(OC)c(NC(=O)c2cc(Cl)ccn2)c1 | 56.2µM* | -0.8% | -0.3 | -5.4% | x | -8.9%
CCC1CCCCN1C(=O)CSc1nnc(-c2ccc(OC)c(OC)c2)o1 (configuration not stated) | -29.4%[59 µM] | x | x | x | x | -20.7%

Screening data deposited in PubChem by National Center for Advancing Translational Sciences (NCATS).
